Only some compounds are listed: those with a hit (about 4.7% of all), similar ones and a draw of the others.
SKKanGAS inh = S. pyogenes SKKanGAS growth inhibitors in kanamycin, primary screen, streptokinase expression inhibitor project, SKKanGAS strain, BacTiter-Glo luminescence; 1.3% of 300,000 active; 6 h; inhibition, % at 7.5 µM; AID 1662, 2009;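 active = mean replicate score, as percent of positive control median, at least 50; inconclusive = mean below 50 but one replicate at or above 50; inactive = mean and every replicate below 50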;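 note: strain carries kanamycin resistance gene driven by streptokinase promoter and grows in 40 µg/ml kanamycin; loss of luminescence reflects streptokinase promoter inhibition or plain growth inhibition; 0% = median of DMSO wells and 100% = positive control at its reference dose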
TIM10 inh = growth inhibitors of isogenic TIM10 control yeast, primary screen, counter-screen for tim10-1 yeast inhibitor project, luminescence, uHTS | 1.4% of 330,000 active | S. cerevisiae TIM10 strain growth, BacTiter-Glo luminescence, 24 h | inhibition, % at 10 µM | AID 463195, 2010;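 active = inhibition of 40% or more at the single tested concentration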;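 note: wild-type TIM10 isogenic control strain grown at permissive 25 °C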
PfHsp90 yeast 2 = growth inhibition of PfHsp90-expressing yeast, primary screen, antimalarial PfHsp90 inhibitor project, S. cerevisiae, BacTiter-Glo luminescence, single point, set 2; BacTiter-Glo ATP, 48 h; yeast lacking PDR1 and PDR3 efflux regulators; inhibition, % at 9.4 µM; 0.32% of 310,000 active; AID 504621, 2011;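 active = every replicate shows inhibition above about 80%, whatever the replicate mean, limit read from the data; inconclusive = mean inhibition reaches the set limit but some replicate falls short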;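 note: 0% = DMSO neutral controls and 100% = 20 µM radicicol positive controls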
Calb FLC = C. albicans growth inhibition with fluconazole, primary screen, CaCi-2 strain, Alamar Blue fluorescence. C. albicans CaCi-2 (fluconazole-resistant clinical isolate) + fluconazole, 48 h. 0.57% of 300,000 active. AID 1979, 2009. growth inhibition, % (test concentration not listed);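 active = growth inhibition above about 58% in most replicates, limit read from the data, passing the limit was not always enough; inconclusive = exactly half the replicates above a set limit; inactive = most replicates below a set limit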;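 note: all wells also contain fluconazole at 8 µg/ml as a sub-toxic cotreatment; 0% = median of DMSO wells and 100% = median of geldanamycin control wells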
tim23-1 inh = growth inhibitors of tim23-1 mutant yeast, primary screen, luminescence, uHTS | 1.3% of 330,000 active | S. cerevisiae tim23-1 growth, BacTiter-Glo luminescence, 24 h | AID 463212, 2010 | inhibition, % at 20 µM;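 active = growth inhibition of the mutant yeast at or above 50%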;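 note: temperature-sensitive mutant grown at 25 °C; plate controls were DMSO-treated mutant yeast for no effect and medium wells lacking yeast for full effect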
tim10-1 inh = growth inhibitors of tim10-1 mutant yeast, primary screen, luminescence, uHTS; S. cerevisiae tim10-1 ts strain growth, BacTiter-Glo, 24 h; inhibition, % at 20 µM; 2.2% of 330,000 active; AID 463190, 2010;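 active = inhibition of at least 40%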;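 note: mutant grown at 25 °C; 0% = DMSO wells with yeast and 100% = wells holding no yeast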
tim23-1 conf = tim23-1 mutant yeast growth inhibitors, confirmation, luminescence, single concentration | 83% of 4,400 active | shares compounds with tim23-1 inh | S. cerevisiae tim23-1 growth, BacTiter-Glo luminescence, 24 h | inhibition, % at 20 µM;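 active = inhibition above about 39% in either of two replicate wells at 20 µM, limit read from the data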;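 note: temperature-sensitive tim23-1 mutant grown at 25 °C; 0% = DMSO wells with yeast and 100% = medium wells without yeast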
Active calls of the source: *; ? = inconclusive; nt = no result shown.

SMILES | SKKanGAS inh | TIM10 inh | PfHsp90 yeast 2 | Calb FLC | tim23-1 inh | tim10-1 inh | tim23-1 conf
CC(C)(C)NC(=O)C12CCC(C)(c3nc4ccccc4nc31)C2(C)C (stereo not drawn) | 3.9 | 38.3 | nt | -50.6 | 52.6* | 39.3 | 37.2
CCC(C)c1ccccc1N1CC(C(=O)Nc2ccc(C)c(S(=O)(=O)N3CCOCC3)c2)CC1=O (stereo not drawn) | 2.7 | 17.4 | nt | 1.3 | 6.5 | 13.9 | nt
Cc1cnc(C(=O)NNC(=O)c2ccc(Br)cc2)cn1 | -4.2 | 5.3 | 6.2 | nt | 1.4 | 21.4 | nt
Cc1cc(-n2cnnn2)cc(C)c1S(=O)(=O)NCCOc1ccccc1 | -26.2 | 0.8 | 2.9 | 1.4 | 8.9 | -2.6 | nt
OCC[C@@H]1C[C@@H](O)[C@H](O)[C@@]2(Cc3ccccc3O2)O1 | -3.0 | 13.7 | -8.4 | -2.4 | 13.7 | 9.6 | nt
COc1ccc(C(C[N+](=O)[O-])c2c(C)cc3ccccn23)c(OC)c1 (stereo not drawn) | 7.3 | 22.5 | 5.6 | -4.3 | 81.7* | 35.1 | 74.7*
O=C(NC(=S)NCc1ccco1)c1ccc(Br)cc1 | -1.5 | 30.7 | nt | -7.1 | 56.4* | 32.7 | 45.3*
C/C(=N\NC(=O)c1ccc(Cl)cc1)c1ccc2[nH]ccc2c1 | -1.3 | 15.5 | 19.6 | -12.6 | -1.0 | -11.5 | nt
Fc1ccccc1SCc1nnc(-c2ccccc2Br)o1 | 8.5 | 16.2 | 29.0 | -2.0 | 18.2 | 29.7 | nt
CSC1=NCCN1C(=O)Cc1ccc(F)cc1 | -1.7 | -1.7 | -6.2 | -2.3 | -13.4 | -8.2 | nt
CCOC(=O)c1cccc(NC(=O)CCc2ccccc2)c1 | 11.1 | 9.0 | nt | -2.8 | 61.2* | 20.8 | 25.6
CCOC(=O)[C@@H]1[C@H]2COc3ccccc3[C@H]2N2C(=O)N(c3ccc(Cl)cc3)C(=O)[C@@]12C | 13.8 | 3.7 | 17.8 | 3.5 | 37.5 | 14.1 | nt
COc1cc2nc(C3CCC3)nc(N3CCN(c4ccccc4OC)CC3)c2cc1OC | ? | 39.5 | 36.9 | -1.8 | 53.4* | 30.1 | 43.8*
Nc1cccc2c1C(=O)N(CC(=O)NC13CC4CC(CC(C4)C1)C3)C2=O | 4.0 | 23.6 | -12.7 | -7.8 | 26.8 | 7.2 | nt
C[n+]1c2n(c3ccccc31)N=C(c1ccc(-c3ccccc3)cc1)CS2 | 38.8 | 7.6 | -53.8 | 102.8* | 60.0* | -2.7 | 47.0*
c1ccc(SCCOCCn2cncn2)cc1 | -2.9 | -13.7 | 10.1 | -1.6 | 1.6 | 12.9 | nt
CCc1ccc(CNC(=O)C2CCCN(c3nn4c(=O)cc(C)nc4s3)C2)cc1 (stereo not drawn) | -1.2 | 5.8 | 4.5 | -3.8 | 0.8 | 11.4 | nt
O=C(COC(=O)c1n[nH]c(=O)c2ccccc12)c1ccccc1 | -2.0 | 7.3 | 3.8 | -0.5 | 9.1 | 20.8 | nt
CCCN(C(=O)CSCc1ccccc1C)c1c(N)n(Cc2ccccc2)c(=O)[nH]c1=O | -16.0 | 5.0 | -10.5 | -2.7 | 6.0 | 14.4 | nt
CC(C)NC(=S)N/N=C/c1c[nH]c2ccccc12 | -10.7 | 31.9 | -38.1 | 7.0 | 55.9* | 36.1 | 39.5*
O=C1c2ccccc2/C(=C\c2ccc3[nH]ccc3c2)N1c1ccccc1 | nt | 34.4 | 8.8 | nt | 63.0* | 35.1 | 52.6*
Cc1nc2sc(C(c3ccc(Cl)cc3)N3CCOCC3)c(O)n2n1 (stereo not drawn) | -4.9 | 1.4 | 7.7 | -2.6 | 52.9* | -0.9 | 7.5
COc1cc(NC(=S)Nc2ccccn2)cc(OC)c1 | -1.9 | 26.5 | 13.2 | 4.8 | 51.1* | 15.0 | 17.8
Cc1ccc(C(=O)NCCCN2CCN(CCCNC(=O)c3ccc(C)cc3)CC2)cc1 | -12.1 | -37.6 | -55.4 | -1.7 | -26.1 | -5.4 | nt
CCCn1c(=O)c(C(=O)NCc2cccnc2)c(O)c2ccccc21 | 9.1 | 28.2 | 17.0 | -6.1 | 19.9 | 28.0 | nt
SMILES | SKKanGAS inh | TIM10 inh | PfHsp90 yeast 2 | Calb FLC | tim23-1 inh | tim10-1 inh | tim23-1 conf
CCCC(=O)NC(=S)Nc1cccc(NC(=O)c2ccc(Cl)cc2Cl)c1 | 9.6 | 5.4 | -15.2 | 6.3 | 2.3 | 7.7 | nt
CCc1ccc(C(=O)COC(=O)CNC(=O)C2CCCCC2)cc1 | nt | 0.0 | -6.8 | nt | 24.5 | 1.5 | nt
COc1ccccc1Nc1nc(N)nc(CSC(=S)N2CCC(C)CC2)n1 | 0.5 | 34.6 | 6.6 | 12.9 | 50.1* | 39.0 | 36.1
C#CCOCCOCCOCCNc1nc(N2CCN(C(=O)CCCCCCCCCCNC(=O)Cn3cc(C[C@@H](C)O)nn3)CC2)nc(N2CCN(C(=O)CCCCCCCCCCNC(=O)[C@H](CCCCN)n3cc(C[C@@H](C)CC)nn3)CC2)n1 | nt | 7.5 | 9.0 | nt | 53.8* | 34.5 | 56.2*
O=C(CSc1ccccc1)Nc1ccc2c(c1)OCCO2 | 0.0 | -8.6 | -20.9 | -29.8 | 24.3 | -9.9 | nt
N=C1/C(=C\c2coc3ccccc3c2=O)C(=O)N=C2SC(c3ccncc3)=NN12 | 21.2 | 34.6 | -62.6 | -3.8 | 53.5* | 22.0 | 5.8
COc1ccc(C(NC(C)=O)c2nccc3cc(OC)c(OC)cc23)cc1OC (stereo not drawn) | 0.3 | 0.9 | 30.0 | -0.3 | -3.9 | -8.7 | nt
Cc1cc(C)n2nc(C)c(-c3ccc(Cl)cc3)c2n1 | 3.0 | 14.0 | -2.7 | -8.9 | 51.9* | 16.3 | 29.7
CCCCc1c(C)nc2ccc(C)cc2c1SCCC(=O)O | 8.9 | 9.6 | 11.4 | ? | 55.4* | 21.7 | 33.6
N#C/C(=N\Nc1ccccc1)C(N)=S | 43.4 | 18.7 | 6.6 | -11.7 | 22.9 | 15.8 | nt
N#Cc1ccc(C(=O)NC(=S)NC2CCCCC2)cc1 | nt | 32.0 | 1.3 | nt | 65.2* | 10.5 | 41.0*
CC1CCc2sc(C(=O)N3CCN(c4ncccn4)CC3)cc2C1 (stereo not drawn) | 7.5 | 20.0 | 1.3 | 26.3 | 44.2 | 33.2 | nt
O=C(c1csc2c1CCCC2)N1CCN(c2ncccn2)CC1 | 3.9 | 21.4 | 8.6 | 29.6 | 15.9 | 21.8 | nt
C=CCOc1ccc(/C=C2\SC(=S)N(NS(=O)(=O)c3ccccc3)C2=O)cc1 | 36.0 | 26.3 | -18.3 | 57.0 | 60.4* | 19.0 | 55.7*
COC(=O)N/N=C/c1ccc(-c2cc(Cl)cc(Cl)c2)o1 | -2.7 | 34.5 | -43.1 | 78.9* | 57.5* | 33.9 | 62.2*
CCCCNc1c(-c2ccc(OC)c(SC(C)CC)c2)nc2ccc(C)cn12 (stereo not drawn) | nt | 3.2 | -6.6 | nt | 54.3* | 3.9 | 40.9*
CCOC(=O)c1ccc(NC(=O)/C=C/c2cccs2)cc1 | -3.9 | 18.5 | 13.6 | 29.7 | 61.2* | 8.7 | 52.1*
COc1cccc(NC(=O)NCCCSC2CCCCC2)c1 | -7.5 | 21.7 | -2.5 | -22.3 | 34.9 | 32.1 | nt
O=S(=O)(c1ccc(Cl)cc1)N1CCN=C1SCc1cccc(Cl)c1 | -14.4 | -23.0 | -8.7 | 35.0 | 12.2 | 22.1 | nt
COc1ccc(O)c(CNn2c(-c3ccc(Br)cc3)nc3ccccc3c2=O)c1 | -4.8 | 28.0 | -4.1 | 4.1 | 30.7 | 35.2 | nt
O=c1c2ccccc2oc2c1ccc1ccccc12 | nt | 27.6 | -40.2 | nt | 55.0* | -12.6 | 21.2
Cc1cccc(NC(=O)c2cc3ccccc3o2)c1 | -17.8 | 25.1 | 15.9 | -9.8 | 53.7* | -30.5 | 41.1*
O=C(Nc1ccccc1C(=O)Nc1ccc(Br)cn1)c1ccccc1Cl | nt | 18.1 | -28.6 | nt | 51.7* | 37.3 | 53.6*
